The source of these data is PubChem BioAssay AID1347416 (National Center for Advancing Translational Sciences (NCATS), 2020).

The campaign covered roughly 4,100 compounds. About 1,600 (39%) were called active. Another 25% or so got no clear call; they are omitted. Calls come from the whole dose curve; as a rule, active = well fitted inhibition curve with a large enough effect; inconclusive = small, poorly fitted or top-dose-only effect; inactive = no such curve, though single readings can be large or run the other way. The list shows a part of the results.
% is set by controls: 0 for no effect and ±100 for the full control effect; potency is the fitted concentration of half-maximal effect.

The assay can be described thus: qHTS Validation assay for Inhibitors of Plasmodium falciparum Dd2 growth in vitro. Note: nearly all actives have a fitted effect of over 70% in size. The note with it: P. falciparum Dd2 in RBCs, SYBR Green growth, 72 h; series mostly up to 28.7 µM; activity change, negative = inhibition: at the top concentration. Summed up: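 P. falciparum Dd2-infected red blood cells (2.5% hematocrit, 0.3% parasitemia) grown 72 h at 37 °C under 5% O2 with compounds in a titration, 29 uM to 0.5 nM final. Growth read as SYBR Green-1 fluorescence after ~16 h lysis; artesunate 300 nM as positive control.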
In the case of `COC[C@@H]1CN(Cc2cn[nH]c2-c2ccccc2)C[C@H]1c1nc(C)no1`, the “activity change, negative = inhibition” value was -4.59% (inactive). In the case of `COc1ccc2c(c1)C=C([C@@H]1C[C@H]3CN(c4ccccc4)C(=O)[C@]34CCCN14)CO2`, the Potency was 0.944 µM (active). `COc1ccc(-c2nc3ccccc3o2)cc1NC(=O)COc1c(C)cc(Cl)cc1Cl`: the “activity change, negative = inhibition” value was 13.1% (inactive).

`Cc1nn2c(c1-c1ccccc1-c1ccccc1)N(CC1CC1)CCC2`: the Potency was 0.968 µM (active). Still for that read-out and setting: with `Cc1cc(C)cc(Nc2cc(C)nc3nc(C)nn23)c1` the figure was 5.31 µM (active); with `Cc1cc(Nc2ccc(Br)c(C)c2)n2nc(C)nc2n1`, 1.33 µM (active).

As for `COc1cc2nc(NCCC(C)C)n3nc(-c4ccccc4)nc3c2cc1OC`, the Potency was 0.422 µM (active).

Regarding `O=C(NCCc1nc(-c2cccnc2)no1)c1coc2c1C(=O)CCC2`, the “activity change, negative = inhibition” value is 32.2% (inactive). In the case of `CC(C)c1ccc(CC(=O)N2CCCc3ncc(C(=O)Nc4cccnc4)cc32)cc1`, the Potency was 0.863 µM (active). On the same count and under the same terms, to `CC(C)c1ccccc1NC(=O)Cn1cccc1-c1nc(-c2ccc(F)cc2)no1` belongs 2.99 µM (active).

For the molecule `CC(=O)C1=C(c2ccc(Cl)cc2)N(C(C)=O)n2c(nnc2C2CCCCC2)S1`, the Potency was 4.73 µM (active).

Regarding `COC(C)c1ccc(-c2cc(C(=O)O)cc(S(=O)(=O)NC(C)C)c2)cc1` (centres undefined), the “activity change, negative = inhibition” value is 33.1% (inactive).

Consider `CCCN(CCC)c1nc(-c2ccccn2)nc2ccccc12`, for which the Potency was 5.31 µM (active). As for `Cc1cnc(CCNC(=O)Cn2c(=O)oc3ccccc32)n1C1CC1`, the “activity change, negative = inhibition” value is -13.1% (inactive). Still for that read-out and setting: with `CC(C)CN1C(=O)c2cccn2CC1C(=O)O` (centres undefined) the figure was 31.9% (inactive). As to `Nc1ncnc2c1ncn2[C@H]1O[C@@H](CNS(=O)(=O)NC(=O)c2cccc(-c3noc(-c4ccccc4F)n3)c2)[C@H](O)[C@@H]1O`, the “activity change, negative = inhibition” value was 5.64% (inactive). Turning to `O=C(c1ccc([N+](=O)[O-])o1)N1CCN(c2nc3c(F)cc(F)cc3s2)CC1`, the Potency was 5.96 µM (active). Consider `CN(C(=O)Cn1c(=O)n(Cc2ccc(C(=O)NCc3ccc4c(c3)OCO4)cc2)c(=O)c2ccccc21)c1ccccc1`, for which the “activity change, negative = inhibition” value was 6.13% (inactive). Regarding `CC(C)c1noc(-c2cn(C3CCCN(C(=O)c4ccc(N(C)C)cc4)C3)nn2)n1` (centres undefined), the “activity change, negative = inhibition” value was -13.1% (inactive).

As for `O=C(c1cn[nH]c1)N1CCC(c2nc(CCOCC3CC3)no2)C1` (centres undefined), the “activity change, negative = inhibition” value is 12.7% (inactive). As for `c1ccc(CCNc2nc(-c3ccccn3)nc3ccccc23)cc1`, the Potency is 4.73 µM (active).

For the molecule `CC(OC(=O)c1ccc(OCC2CCCO2)cc1)C(=O)N(C)Cc1ccccc1` (centres undefined), the “activity change, negative = inhibition” value is -9.4% (inactive).

With `CCN(Cc1ccccc1)Cc1c(O)ccc2oc(C)c(C(=O)Nc3ccccc3C)c12`, the Potency is 4.73 µM (active). With `CCc1ccc(CN(Cc2ccco2)C(=O)c2cc(-c3ccc(Cl)cc3)on2)cc1`, the “activity change, negative = inhibition” value was 72.8% (inactive). The same measure, in the same setting: to `CCOc1ccc(C(=O)Nc2cccc(-c3nnc4n3CCCC4)c2)cc1` belongs -14.3% (inactive).

`CCNc1ncnc2sc3c(c12)CCN(Cc1ccc[nH]1)C3`: the “activity change, negative = inhibition” value was -12.8% (inactive). On the same count and under the same terms, with `CCc1cc(=O)n(CC(=O)Nc2ccccc2OC)c(-c2ccccc2)n1` the figure was -27.4% (inactive). As to `Cc1cccnc1Nc1nc(-c2ccccn2)cs1`, the Potency was 0.473 µM (active).

As for `O=C(CCn1c(=O)c2cccn2c2cccnc21)NCc1cccc(Br)c1`, the “activity change, negative = inhibition” value was -0.311% (inactive).

For the molecule `Oc1ccc(-c2nc(C3CC3)nc3c2CN(CC2CCCCC2)CC3)cc1`, the Potency is 6.68 µM (active).

Turning to `Cc1ccc(C(=O)c2cc(C)sc2NC(=O)CN2CCN(C(=O)c3ccco3)CC2)cc1`, the Potency was 7.5 µM (active). With `Cc1ccccc1CN1C[C@@H]2C[C@@H](c3cn[nH]c3-c3ccccc3)N3CCC[C@@]23C1=O`, the Potency was 15 µM (active). In the case of `CCCOc1cccc(C2c3c(oc4cc(C)c(C)cc4c3=O)C(=O)N2CCCN2CCOCC2)c1` (centres undefined), the Potency is 13.3 µM (active). Still for that read-out and setting: to `Oc1ccc(Cl)cc1CNCc1cccc2ccccc12` belongs 0.842 µM (active); to `Cc1cc(N2CCN(C3CCCCC3)CC2)nc2cccc(O)c12`, 5.31 µM (active); to `O[C@H]1CC[C@@H](Cc2cc(COc3ccccc3)on2)O[C@@H]1CNCc1cccc(Cl)c1`, 2.11 µM (active).

For `CCOC(=O)c1noc2nc(C)n(CC(=O)NC(C)CC)c(=O)c12` (centres undefined), the “activity change, negative = inhibition” value was 15.7% (inactive). On the same count and under the same terms, with `O=C(NCCCn1cccn1)C1Cn2cccc2C(=O)N1Cc1ccccc1` (centres undefined) the figure was 2.79% (inactive). For `CCc1ccc(OCC(=O)Nc2ccc(-c3nc4ncccc4o3)cc2)cc1`, the “activity change, negative = inhibition” value was -15.8% (inactive). As to `Cc1nn(C)c(C)c1CCC(=O)N1CCC(Cc2noc(-c3ccc(F)cc3)n2)C1` (centres undefined), the “activity change, negative = inhibition” value is 0.419% (inactive). Consider `Cc1nn2c(c1-c1ccccc1-c1ccccc1)N(Cc1cccc(O)c1)CCC2`, for which the Potency is 4.85 µM (active). Still for that read-out and setting: with `CN(C)c1nc2c(c(=O)[nH]1)CCN(Cc1ccccc1Br)CC2` the figure was 9.44 µM (active); with `CC1(c2ccccc2)N(Cc2cccnc2)C(=O)OC12CCN(C(=O)Cc1ccc(Cl)cc1)CC2` (centres undefined), 13.3 µM (active).

For `COC(=O)c1cccc(NC(=S)N[C@H]2CO[C@H]3[C@@H]2OC[C@H]3OC(=O)Nc2ccccc2)c1`, the “activity change, negative = inhibition” value was 7.55% (inactive). For `Cc1ccccc1NC(=O)c1cc2c(-c3ccccc3)nn(-c3ccccc3)c2s1`, the Potency was 11.9 µM (active).

Regarding `COc1ccc(C(=O)N2CCC(c3nc(C4CCOCC4)no3)CC2)cn1`, the “activity change, negative = inhibition” value is 2.15% (inactive). Still for that read-out and setting: with `COc1ccccc1NC(=O)C1=C(C)Nc2ncnn2C1c1ccccc1C(=O)O` (centres undefined) the figure was 31.6% (inactive). Regarding `Cc1cccc(C)c1NC(=O)CN1C(=O)NC(c2ccccc2Cl)C2=C1COC2=O` (centres undefined), the “activity change, negative = inhibition” value is -22% (inactive). Same read-out and setting: to `Nc1ccc2nc(-c3cccs3)[nH]c2c1` belongs -28.3% (inactive); to `COC(=O)c1ccc(Nc2ncnc3c2nc2n3CCCC2)cc1`, -21.5% (inactive). Turning to `O[C@H]1CC[C@@H](Cc2cc(-c3ccc(F)cc3)on2)O[C@@H]1CNC1CCCCC1`, the Potency is 2.43 µM (active). Consider `O=C(NCc1ccco1)c1ccc2c(c1)N(Cc1c(F)cccc1Cl)C(=O)c1ccccc1S2`, for which the Potency is 13.3 µM (active).

For the molecule `CCOc1cccc(/C=N/Nc2nc(N3CCCC3)nc(N3CCCC3)n2)c1O`, the “activity change, negative = inhibition” value was -13.7% (inactive).

For the molecule `CN(C)C[C@@H]1CN(Cc2ccccc2)C[C@H]1NC(=O)c1ccncn1`, the “activity change, negative = inhibition” value is -1.84% (inactive). `O=C1NC2(CCN(C(=O)c3cccnc3)CC2)Oc2ccccc21`: the “activity change, negative = inhibition” value is 34.6% [at 43.1 µM] (inactive). On to `COC(=O)CC1Oc2ccc(Cl)cc2-n2cc(-c3ccc(F)cc3)nc21` (centres undefined), for which the Potency was 4.22 µM (active). Turning to `CN(C)Cc1c(O)ccc2oc(Cc3ccccc3)cc12`, the Potency was 0.422 µM (active). `Nc1nc(C2CC(NC(=O)c3csc4c3CCCC4)C2)cc(=O)[nH]1` (centres undefined): the “activity change, negative = inhibition” value is 19.5% (inactive).

For `NC1=NC[C@@H](Cc2ccc(O)cc2)N1CCCCC1CCCCC1`, the Potency is 4.73 µM (active). Still for that read-out and setting: with `COc1ccc(N2CCN(C(c3cc4ccc(C)cc4[nH]c3=O)c3nnnn3C3CCCC3)CC2)cc1` (centres undefined) the figure was 6.68 µM (active); with `c1ccc(CNc2nc(-c3ccccn3)nc3ccccc23)cc1`, 5.31 µM (active). For `Cc1ccc(OCc2nc(C3CCN(C(=O)c4c5c(nc6ccccc46)CCCC5)CC3)no2)cc1`, the Potency is 9.44 µM (active). As to `COc1ccc(CN(C)C2CCc3nn(C)c(=O)n3CC2)cc1Cn1cccn1` (centres undefined), the “activity change, negative = inhibition” value is 12.6% (inactive). On to `CC1=C(C(=O)Nc2ccc(C)cc2C)C(c2ccc([N+](=O)[O-])cc2)n2ncc(C(=O)Nc3ccc(F)cc3)c2N1` (centres undefined), for which the Potency was 2.99 µM (active).
